Results reported in PubChem BioAssay.
Calls of active or inactive are those of the source. Unless noted, how the calls were made is not given here.

Tests used:
[1] = system: Wnt5a (protein binding on small-molecule microarray); assay: small molecules binding Wnt5a protein – biophysical, small-molecule microarray, 635/667 nm fluorescence, primary screen (AID 1142); settings: 635 nm fluorescence, higher = more signal;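 further: fluorescence read at 667 nm with signal to noise per printed feature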
[2] = ATP-based viability of Huh7 replicon cells – cell-based, CellTiter-Glo luminescence, basal, 48 h, cytotoxicity control for HCV replication inhibitor project, primary screen (AID 1143); settings: higher = more signal, called active from +8 up or from −8 down;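 further: Huh7 hepatoma cells carrying a hepatitis C replication reporter with no stimulus; test concentration not given here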
[3] = Pseudomonas biofilm growth suppression – PAO1 strain, BacTiter-Glo luminescence, LB-PBS, primary screen (AID 1144); settings: P. aeruginosa PAO1 biofilm, 12 h, higher = more signal
[4] = basal CRE-LacZ reporter activity in PC12 – cell-based, unstimulated, primary screen (AID 1145); settings: no forskolin, luminescence, 4.5 h, higher = more signal, called active from +8 up or from −8 down
[5] = forskolin-driven CRE-LacZ activity in PC12 – cell-based, CRE-LacZ reporter, forskolin-stimulated, primary screen (AID 1146); settings: luminescence, 4.5 h, higher = more signal, called active from +8 up or from −8 down;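 further: PC12 cells with 6xCRE LacZ reporter stimulated by forskolin 10 µM; beta-galactosidase reporter signal reflecting CREB driven transcription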
[6] = biological target: Streptavidin (Streptomyces avidinii) (UniProt P22629); assay: compounds binding control protein streptavidin – biophysical, small-molecule microarray, 635/667 nm fluorescence, artefact control for SMM compound annotation, primary screen (AID 1147); settings: higher = more signal;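 further: signal reflects streptavidin binding to arrayed compounds as a control protein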
[7] = probe aInhba binding on compound microarray – biochemical, small-molecule microarray, 635/667 nm fluorescence, primary screen (AID 1148); settings: higher = more signal;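 further: score merges 667nm spot fluorescence with signal-to-noise for antibody binding to printed compounds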
Torsin-1A (Homo sapiens) [8] = biological target: Torsin-1A (Homo sapiens) (UniProt O14656); assay: TOR1A wild-type binding on microarray – cell lysate, small-molecule microarray, lysate, 635/667 nm, primary screen (AID 1149); settings: COS7 hTOR1A-WT lysate, 635 nm fluorescence, higher = more signal
Torsin-1A (Homo sapiens) [9] = biological target: Torsin-1A (Homo sapiens) (UniProt O14656); assay: torsin A mutant lysate binding on microarrays – cell lysate, small-molecule microarray, COS7 lysate, 635/667 nm fluorescence, primary screen (AID 1150); settings: COS7 hTOR1A mutant lysate, 635 nm fluorescence, higher = more signal;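 further: score pools 667 nm emission and signal to noise measuring lysate protein binding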
[10] = system: Sonic hedgehog protein (Shh); assay: Sonic hedgehog microarray binding compounds – biochemical, small-molecule microarray, 635/667 nm fluorescence, primary screen (AID 1151); settings: 635 nm fluorescence, higher = more signal;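 further: Shh protein binding to compounds spotted on small-molecule microarray slides; score combines spot fluorescence intensity with signal-to-noise across triplicate slides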
[11] = optical density shifts of acrAB sulA E. coli – strain DRC41, OD650, 48 h, E. coli filamentation inducer project, primary screen (AID 1152); settings: higher = more signal, called active from +8 up or from −8 down;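 further: E. coli MC1000 strain DRC41 lacking acrAB efflux pump and sulA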
[12] = probe aLefty1 binding on compound microarray – biochemical, small-molecule microarray, 635/667 nm fluorescence, primary screen (AID 1153); settings: higher = more signal;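 further: score merges spot fluorescence with signal-to-noise ratio from the scanned slide images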
[13] = plasmodial surface anion channel blockers, osmotic lysis – cell-based, P. falciparum Indochina, OD700, 1 h, primary screen (AID 1154); settings: P. falciparum Indochina infected RBC osmotic lysis, higher = more signal, called active from +8 up or from −8 down
[14] = plasmodial surface anion channel blockers, osmotic lysis – cell-based, P. falciparum Indochina, OD700, 2 h, primary screen (AID 1155);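 further: lysis reports solute entry through the parasite surface anion channel PSAC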; settings: P. falciparum Indochina infected erythrocytes, higher = more signal, called active from +8 up or from −8 down
[15] = changes in parasitized red cell lysis, either direction – P. falciparum Indochina, OD700, 3 h, PSAC antagonist project, primary screen (AID 1156); settings: P. falciparum-infected erythrocytes, osmotic lysis, higher = more signal, called active from +8 up or from −8 down
[16] = plasmodial surface anion channel blockers, osmotic lysis – cell-based, P. falciparum Indochina, OD700, 18 h, primary screen (AID 1157); settings: P. falciparum Indochina infected erythrocytes, osmotic lysis OD700, 18 h; higher = more signal, called active from +8 up or from −8 down
[17] = S6 kinase pathway phospho-S6 level changes – cell-based, A549, cytoblot, luminescence, serum-stimulated, primary screen (AID 1158); settings: 5 h, higher = more signal;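 further: serum-stimulated A549 lung adenocarcinoma cells; signal is phosphorylated S6 detected by cytoblot immunostaining with HRP secondary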
[18] = biological target: NADPH oxidase 2 (Homo sapiens) (UniProt P04839); assay: compounds shifting NOX2 Amplex Red fluorescence – cell-based, HEK293-NOX2, PMA-stimulated, NOX inhibitor project, primary screen (AID 1159); settings: 45 min, higher = more signal, called active from +8 up or from −8 down; further: test concentration not given here
[19] = biological target: NADPH oxidase 4 (Homo sapiens) (UniProt Q9NPH5); assay: compounds shifting NOX4 Amplex Red fluorescence – cell-based, HEK293-NOX4, tetracycline-induced, NOX inhibitor project, primary screen (AID 1160); settings: HEK293-NOX4, Amplex Red H2O2 fluorescence, 45 min; higher = more signal, called active from +8 up or from −8 down
[20] = biological target: NADPH oxidase 5 (Homo sapiens) (UniProt Q96PH1); assay: compounds shifting NOX5 Amplex Red fluorescence – cell-based, HEK293-NOX5, NOX inhibitor project, primary screen (AID 1161); settings: HEK293-NOX5, ionomycin, 45 min, higher = more signal
Sequence of NADPH oxidase 5 (Homo sapiens) (Q96PH1 whole entry, looked up): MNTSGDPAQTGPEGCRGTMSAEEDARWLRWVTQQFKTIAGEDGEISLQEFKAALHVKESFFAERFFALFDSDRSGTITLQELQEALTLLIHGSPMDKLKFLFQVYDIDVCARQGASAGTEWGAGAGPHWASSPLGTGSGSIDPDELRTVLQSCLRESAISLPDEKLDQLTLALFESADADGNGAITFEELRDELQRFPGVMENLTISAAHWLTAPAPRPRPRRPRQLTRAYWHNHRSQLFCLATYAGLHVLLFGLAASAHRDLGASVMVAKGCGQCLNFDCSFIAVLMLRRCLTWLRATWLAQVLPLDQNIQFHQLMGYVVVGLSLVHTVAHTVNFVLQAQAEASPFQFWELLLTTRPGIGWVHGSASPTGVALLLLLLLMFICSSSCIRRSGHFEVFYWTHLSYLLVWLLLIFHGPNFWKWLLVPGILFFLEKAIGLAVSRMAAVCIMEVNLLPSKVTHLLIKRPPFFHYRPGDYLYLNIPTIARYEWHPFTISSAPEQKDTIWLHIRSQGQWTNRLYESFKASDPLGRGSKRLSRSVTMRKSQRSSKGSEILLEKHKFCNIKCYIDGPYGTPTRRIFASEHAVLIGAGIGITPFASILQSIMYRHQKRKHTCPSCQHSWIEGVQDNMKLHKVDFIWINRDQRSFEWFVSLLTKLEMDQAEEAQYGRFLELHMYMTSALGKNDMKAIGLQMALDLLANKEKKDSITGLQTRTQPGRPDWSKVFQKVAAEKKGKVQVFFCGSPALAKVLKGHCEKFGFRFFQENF

Sequence of Torsin-1A (Homo sapiens) (O14656 whole entry, looked up): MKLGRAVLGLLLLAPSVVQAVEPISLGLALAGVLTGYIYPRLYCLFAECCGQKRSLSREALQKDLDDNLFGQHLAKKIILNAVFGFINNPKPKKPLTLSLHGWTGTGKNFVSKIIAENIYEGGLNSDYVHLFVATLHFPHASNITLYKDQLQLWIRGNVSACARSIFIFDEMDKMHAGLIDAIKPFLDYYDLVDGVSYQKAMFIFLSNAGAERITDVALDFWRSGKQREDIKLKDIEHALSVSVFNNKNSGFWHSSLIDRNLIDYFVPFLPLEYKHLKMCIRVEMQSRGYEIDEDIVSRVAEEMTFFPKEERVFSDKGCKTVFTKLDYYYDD
Sequence of NADPH oxidase 4 (Homo sapiens) (Q9NPH5 whole entry, looked up): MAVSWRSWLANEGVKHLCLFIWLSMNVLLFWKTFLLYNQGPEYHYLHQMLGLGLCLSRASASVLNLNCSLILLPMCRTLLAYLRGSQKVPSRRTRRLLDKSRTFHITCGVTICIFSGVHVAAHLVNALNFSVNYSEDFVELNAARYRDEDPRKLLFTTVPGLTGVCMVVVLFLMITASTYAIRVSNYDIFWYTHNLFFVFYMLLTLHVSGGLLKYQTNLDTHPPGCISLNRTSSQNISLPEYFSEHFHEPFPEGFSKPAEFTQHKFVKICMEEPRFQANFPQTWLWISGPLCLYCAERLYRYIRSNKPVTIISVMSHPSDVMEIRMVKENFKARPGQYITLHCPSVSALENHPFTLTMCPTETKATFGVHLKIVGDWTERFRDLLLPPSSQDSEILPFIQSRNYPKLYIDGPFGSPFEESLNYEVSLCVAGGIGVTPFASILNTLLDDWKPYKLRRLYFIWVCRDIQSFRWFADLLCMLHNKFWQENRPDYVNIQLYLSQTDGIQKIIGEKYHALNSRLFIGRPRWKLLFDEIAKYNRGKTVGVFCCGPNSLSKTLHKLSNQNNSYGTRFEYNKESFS
Sequence of NADPH oxidase 2 (Homo sapiens) (P04839 whole entry, looked up): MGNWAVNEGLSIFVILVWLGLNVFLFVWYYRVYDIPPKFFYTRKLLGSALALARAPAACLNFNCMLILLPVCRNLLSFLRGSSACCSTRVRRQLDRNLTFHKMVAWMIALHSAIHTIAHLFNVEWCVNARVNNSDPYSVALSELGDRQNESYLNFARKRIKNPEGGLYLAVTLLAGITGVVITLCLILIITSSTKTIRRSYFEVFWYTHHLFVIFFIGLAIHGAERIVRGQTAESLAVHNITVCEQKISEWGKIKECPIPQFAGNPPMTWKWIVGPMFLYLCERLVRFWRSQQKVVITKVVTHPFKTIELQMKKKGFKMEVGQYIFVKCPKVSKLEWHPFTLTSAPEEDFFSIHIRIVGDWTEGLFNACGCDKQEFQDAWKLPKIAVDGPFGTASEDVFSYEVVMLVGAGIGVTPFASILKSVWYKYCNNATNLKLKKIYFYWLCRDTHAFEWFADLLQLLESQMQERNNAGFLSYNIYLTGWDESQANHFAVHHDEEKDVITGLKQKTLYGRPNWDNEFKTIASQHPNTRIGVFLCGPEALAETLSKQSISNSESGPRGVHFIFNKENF
Sequence of Streptavidin (Streptomyces avidinii) (P22629 whole entry, looked up): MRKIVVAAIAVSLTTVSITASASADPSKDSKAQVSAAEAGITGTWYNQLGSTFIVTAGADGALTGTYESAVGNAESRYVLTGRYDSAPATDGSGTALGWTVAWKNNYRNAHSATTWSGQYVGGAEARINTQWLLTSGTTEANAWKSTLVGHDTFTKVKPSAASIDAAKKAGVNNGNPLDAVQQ

SMILES	composite z-score [1]	z-score [2]	z-score [3]	z-score [4]	z-score [5]	composite z-score [6]	composite z-score [7]	composite z-score (Torsin-1A (Homo sapiens) [8])	composite z-score (Torsin-1A (Homo sapiens) [9])	composite z-score [10]	z-score [11]	composite z-score [12]	z-score [13]	z-score [14]	z-score [15]	z-score [16]	z-score [17]	z-score [18]	z-score [19]	z-score [20]
CCCC[C@H]1OB(O)C[C@H]2C1=C(COc1ccccc1)C[C@H]1C(=O)N(C)C(=O)[C@H]12	0.195	-0.348 (inactive)	1.04 (inactive)	1.77 (inactive)	0.899 (inactive)	-0.385	-0.0933	-0.212	0.138	0.853	-0.882 (inactive)	-0.0989	1.31 (inactive)	-0.252 (inactive)	-0.761 (inactive)	0.232 (inactive)	-0.149	-0.405 (inactive)	0.509 (inactive)	0.224
COC(=O)[C@@]1(Cc2ccc(OC)cc2)[C@H]2c3cc(C(=O)N(C)C)n(Cc4cccc5ccccc45)c3C[C@H]2CN1C(=O)c1ccccc1	1.44	-4.45 (inactive)	-0.0601 (inactive)	0.0075 (inactive)	0.458 (inactive)	0.697	0.943	0.817	1.14	0.659	-1.27 (inactive)	0.468	2.33 (inactive)	-0.206 (inactive)	1.19 (inactive)	-1.39 (inactive)	2.11	-3.14 (inactive)	-1.83 (inactive)	-4.62
C[C@@]1([C@@H](NC(=O)c2ccccc2)c2ccc(-c3ccccc3)cc2)C[C@H]1C1CCCCC1	0.367	0.147 (inactive)	-0.232 (inactive)	0.201 (inactive)	0.957 (inactive)	1.1	0.333	0.0627	-0.0293	-1.1	-2.22 (inactive)	0.476	-0.118 (inactive)	0.28 (inactive)	0.833 (inactive)	0.888 (inactive)	0.994	-0.658 (inactive)	-1.06 (inactive)	-0.782
COC(=O)[C@@]1(Cc2ccccc2)[C@H]2c3cc(C(=O)N(C)C)n(CCSCCO)c3C[C@H]2CN1C(=O)c1ccccc1	0.197	-0.432 (inactive)	0.33 (inactive)	0.397 (inactive)	0.695 (inactive)	0.357	-0.0589	-0.0487	0.796	-0.931	-1.8 (inactive)	0.138	1.02 (inactive)	0.187 (inactive)	0.189 (inactive)	0.496 (inactive)	-0.199	0.594 (inactive)	0.597 (inactive)	-0.72
CS(=O)(=O)CCOC(=O)C1=CC(CCCO)=CC(c2ccc(CN3CCCC3)cc2)N(Cc2cc3c(cc2Br)OCO3)C=C1C(=O)OCCS(C)(=O)=O (stereo not given)	0.592	-0.277 (inactive)	0.814 (inactive)	4.06 (inactive)	-1.45 (inactive)	1.5	0.229	2.09	2.13	0.404	-0.357 (inactive)	0.485	0.246 (inactive)	-0.211 (inactive)	1.14 (inactive)	0.111 (inactive)	-0.606	2.54 (inactive)	0.524 (inactive)	0.597
[N-]=[N+]=NCc1ccccc1C[C@]1(C(=O)O)N=C(c2ccc(OCCCO)cc2)O[C@H]1c1ccccc1N=[N+]=[N-]	0.92	-2.37 (inactive)	-2.08 (inactive)	0.218 (inactive)	0.987 (inactive)	0.954	0.199	2.01	1.39	0.237	0.23 (inactive)	0.396	36.3 (active)	33.8 (active)	4.02 (inactive)	10 (active)	0.468	-2.14 (inactive)	0.705 (inactive)	-1.92
CCOC(=O)[C@H]1C/C=C/C[C@H](C(=O)OCC)C(=O)O[C@H]2[C@@H](OC)O[C@H](CO)[C@@H](OC(=O)Nc3ccc(C#N)cc3)[C@@H]2OC1=O	0.121	-6.66 (inactive)	-2.89 (inactive)	-1.29 (inactive)	-1.66 (inactive)	-0.576	-0.128	0.392	1.08	0.673	3.06 (inactive)	-0.364	12.3 (active)	2.33 (inactive)	-0.906 (inactive)	1.13 (inactive)	2.47	-0.311 (inactive)	0.2 (inactive)	1.4
CCCN1C(=O)[C@]2(CCS(=O)(=O)c3ccccc3)N=C(c3ccc(OCCCO)cc3)O[C@@H]2c2ccccc21	0.419	-4.93 (inactive)	-1.32 (inactive)	-0.254 (inactive)	-1.53 (inactive)	1.24	0.0475	1.33	1.24	1.13	1.51 (inactive)	0.497	29.3 (active)	21.2 (active)	1.31 (inactive)	0.471 (inactive)	1.42	-1.5 (inactive)	-0.284 (inactive)	-1.17
COCCOC(=O)N1C(=O)[C@@]2(c3cc(C#CCNC(N)=O)ccc31)[C@H](C(=O)NC[C@H](O)c1ccccc1)[C@H]1C(=O)O[C@H](c3ccccc3)[C@H](c3ccccc3)N1[C@@H]2c1ccccc1OCCO	0.8	-0.417 (inactive)	-0.0351 (inactive)	-0.199 (inactive)	-0.972 (inactive)	-0.198	0.801	0.403	0.593	1.08	-0.119 (inactive)	1.28	2.05 (inactive)	0.35 (inactive)	0.927 (inactive)	0.317 (inactive)	0.239	1.91 (inactive)	1.63 (inactive)	-0.63
C=CCOC(=O)[C@@H]1[C@H]2C(=O)O[C@H](c3ccccc3)[C@H](c3ccccc3)N2[C@H](c2ccc(OCCOC(=O)[C@@H]3C[C@@H]4C(=O)N[C@@H](Cc5ccccc5)C(=O)N4[C@@H]3c3ccc(O)cc3)cc2)[C@@]12C(=O)Nc1ccc(I)cc12	0.425	-1.28 (inactive)	-0.606 (inactive)	-0.537 (inactive)	-0.526 (inactive)	0.122	0.0154	0.521	0.38	2.22	0.299 (inactive)	0.546	2.33 (inactive)	1.87 (inactive)	5.01 (inactive)	1.14 (inactive)	0.572	0.715 (inactive)	0.304 (inactive)	0.591
CCOC(=O)C1=CCC(c2ccccc2)N(S(=O)(=O)CC[Si](C)(C)C)C1 (stereo not given)	-0.386	-4.87 (inactive)	-0.296 (inactive)	-0.322 (inactive)	0.497 (inactive)	-0.192	-0.363	1.04	0.673	-0.302	-0.348 (inactive)	-0.147	2.49 (inactive)	0.767 (inactive)	-0.0704 (inactive)	0.561 (inactive)	-0.215	0.183 (inactive)	0.976 (inactive)	-0.179
COc1ccc([C@H]2C[C@H]3C(Br)=C[C@@H]2C(=O)[C@]32CO2)cc1	-0.0556	0.0402 (inactive)	1.11 (inactive)	2.85 (inactive)	0.357 (inactive)	0.256	-0.0822	-0.0733	-0.12	0.311	0.834 (inactive)	-0.294	1.27 (inactive)	0.581 (inactive)	1.23 (inactive)	0.207 (inactive)	-0.288	-0.0817 (inactive)	0.106 (inactive)	-0.837
O=C1OCCC/C=C\[C@H]2OC34C=CCN(Cc5ccccc5)C(=O)[C@H]3N(CCCCCCO)C(=O)[C@@H]4C12 (stereo not given in full)	-0.489	0.233 (inactive)	-1.14 (inactive)	1.01 (inactive)	0.0851 (inactive)	-0.821	-0.147	-0.309	1.9	-0.693	1.19 (inactive)	-0.0576	2.96 (inactive)	0.141 (inactive)	0.59 (inactive)	0.524 (inactive)	0.0169	1.12 (inactive)	0.279 (inactive)	1.88
CCCCN1CC=CC23O[C@@H]4/C=C\CCC(C)OC(=O)C4[C@H]2C(=O)N(CCCCCO)[C@@H]3C1=O (stereo not given in full)	-0.612	0.0396 (inactive)	-0.398 (inactive)	0.191 (inactive)	-0.0864 (inactive)	-1.24	-0.246	-1.6	-1.78	-0.0223	0.119 (inactive)	-0.147	1.03 (inactive)	-0.0101 (inactive)	-0.0712 (inactive)	0.406 (inactive)	0.002	0.395 (inactive)	-0.022 (inactive)	1.21
O=C1O[C@@H](c2ccccc2)[C@@H](c2ccccc2)N2[C@@H](c3ccccc3OCCO)[C@]3(C(=O)Nc4ccc(C#CC5=CCCCC5)cc43)[C@@H](C(=O)Nc3nc4ccccc4s3)[C@H]12	0.799	-4.3 (inactive)	-1.15 (inactive)	-0.191 (inactive)	0.447 (inactive)	1.1	0.0516	-0.271	0.335	0.988	0.36 (inactive)	0.293	1.83 (inactive)	1.9 (inactive)	1.37 (inactive)	1.83 (inactive)	0.653	1.78 (inactive)	0.387 (inactive)	1.59
CC[C@@H]1C=C(C(=O)O)[C@H](c2ccco2)N1S(=O)(=O)c1ccc(C)cc1	-0.291	0.433 (inactive)	-0.187 (inactive)	-0.518 (inactive)	1.1 (inactive)	0.402	0.0228	-0.282	0.222	0.374	-0.0046 (inactive)	-0.148	1.96 (inactive)	1.37 (inactive)	-0.0701 (inactive)	0.953 (inactive)	0.123	0.152 (inactive)	-0.589 (inactive)	-0.764
